Source: PubChem BioAssay AID1032 (The Scripps Research Institute Molecular Screening Center, 2008)
The whole screen tested about 200,000 compounds, of which about 670 (0.34%) were called active. Cut-off read from the data, not from the text of the source: active = activation above about 22%; inactive = the rest. The list comes from a sample in which actives are over-represented; it also holds similar structures and randomly drawn compounds.

What follows are molecules tested against Peroxisome proliferator-activated receptor gamma (Homo sapiens) (UniProt P37231) (assay: agonists of PPARg-SRC-2 recruitment, primary screen, biochemical, HTS (AID 1032;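 note: 0% = vehicle and 100% = reference agonist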)). Conditions: PPARgamma LBD-SRC-2 recruitment, at 8 µM, hits give high values.
Chain of Peroxisome proliferator-activated receptor gamma (Homo sapiens) (P37231 whole entry, looked up, the tested form may be a part): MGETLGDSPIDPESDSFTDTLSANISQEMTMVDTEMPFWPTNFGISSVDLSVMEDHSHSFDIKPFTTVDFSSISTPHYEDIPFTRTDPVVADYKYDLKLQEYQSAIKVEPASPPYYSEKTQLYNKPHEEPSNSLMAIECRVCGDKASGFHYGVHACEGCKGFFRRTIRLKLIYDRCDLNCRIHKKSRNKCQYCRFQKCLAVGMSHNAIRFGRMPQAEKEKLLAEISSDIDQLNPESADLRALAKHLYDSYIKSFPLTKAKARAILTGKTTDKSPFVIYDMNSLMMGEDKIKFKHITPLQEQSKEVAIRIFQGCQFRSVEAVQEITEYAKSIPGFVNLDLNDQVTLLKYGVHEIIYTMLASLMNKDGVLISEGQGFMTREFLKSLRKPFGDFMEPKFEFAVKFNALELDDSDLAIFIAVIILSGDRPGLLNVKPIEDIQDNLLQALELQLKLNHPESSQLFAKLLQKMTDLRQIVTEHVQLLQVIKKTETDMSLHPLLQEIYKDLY

activation, inactive:
Cc1ccc(CNC(=O)CC2Sc3ccccc3NC2=O)cc1 (centres undefined) 0.66%
CCSc1ccccc1C(=O)Nc1ccc2c(c1)OCO2 2.54%
COC(=O)c1[nH]c2ccccc2c1NS(=O)(=O)c1ccc(OC)cc1OC 13.7%
Cc1cccc2cc(CN(Cc3cccs3)C(c3nnnn3C3CCCC3)C(C)C)c(=O)[nH]c12 (centres undefined) 2.09%
Cc1ccc(NC(=O)c2ccc(S(=O)(=O)NCC3CCCO3)cc2)cc1C (centres undefined) -6.15%
Cn1c(-c2sccc2OCc2cccc(C(F)(F)F)c2)n[nH]c1=S 3.72%
Cc1ccc(S(=O)(=O)NC(C(=O)N2CCOCCOCCOCCOCC2)c2ccccc2)cc1 (centres undefined) 6.3%
COCC(=O)Nc1ccc(Br)cc1 0.8%
COc1cc(OC)nc(N/N=C(\c2ccccc2)c2ccncc2)n1 -0.95%
COc1cccc2c1OCC(CN1CCN(C3CCCCC3)C(CCO)C1)=C2 (centres undefined) 1.05%
N#Cc1c(-c2ccc(F)cc2)cc(C2CC2)nc1SCC(=O)c1cccs1 1.68%
Cc1n[nH]c(=O)nc1N/N=C/c1cccs1 3.35%
COC(C(=O)Nc1ccc(S(=O)(=O)Nc2ccc(C)c(C)c2)cc1)c1ccccc1 (centres undefined) -10.9%
NC(=NC(=O)c1ccccc1)N1CCOCC1 11.2%
CC1=C(C)C(=O)OC(C(C)C2CCC3C4CC=C5CC(OC6OC(COC7OC(CO)C(O)C(O)C7O)C(O)C(O)C6O)CC(O)C5(C)C4CCC23C)C1 (centres undefined) -5.38%
CN(C)c1ccnc(Oc2ccc(F)cc2)c1C#N 7.04%
CN(C)c1ccc(/C=N/N(Cc2ccccc2)c2ccccc2)cc1 11.9%
Cc1c(-c2ccccc2)nc(N)c(C#N)c1-c1cccs1 6.63%
O=C(Nc1ccc([N+](=O)[O-])cc1)C1CC12CCC2 (centres undefined) 18.1%
CCN(CC)CCCNC(=O)c1cc(-c2cccc(Cl)c2)on1 0.37%
CN(C)c1nccc(NCc2ccccc2)c1C#N 9.56%
O=C(CSCc1ccc(Cl)cc1)N1CCCCC1 7.59%
CCC(C)(C)NC(=O)c1cc([N+](=O)[O-])ccc1N1CCCCC1 0.23%
CCn1cc(CNC(=O)c2cc([N+](=O)[O-])c(C)c([N+](=O)[O-])c2)cn1 -6.4%
CCOC(=O)N/N=C/c1cccnc1 3.1%
CC1=NCCN1S(=O)(=O)c1cccc([N+](=O)[O-])c1 0.1%
CC(=O)Oc1ccc2c(C)c(CC(C)O)c(=O)oc2c1 (centres undefined) -8.79%
CC(=O)Nc1ccc(Nc2c([N+](=O)[O-])cc(S(C)(=O)=O)cc2[N+](=O)[O-])cc1 6.76%
COc1ccc(OC)c(C(=O)CSc2nnc(-c3cccs3)o2)c1 10.1%
Cc1ccc(-n2[nH]c(C)c(/C=N/N3C(=O)c4cccc5cccc(c45)C3=O)c2=O)cc1 6.04%
O=c1oc(/C=C/c2ccccc2)nc2ccccc12 -0.23%
CC(=O)Nc1ccc(S(=O)(=O)NC(C)C(=O)OCC(=O)NC2CCCC2)cc1 (centres undefined) -3.44%
Cc1nc(-c2ccccc2)sc1C(=O)/C=C/c1ccccc1 13.4%
O=C(NCc1ccco1)c1cc(-c2cccnc2)nc2ccc(Cl)cc12 8.92%
CCC(C)(C)NC(=O)C(c1cccc(OC)c1OC)N(CC(C)C)C(=O)CCC(=O)Nc1cc(C)on1 (centres undefined) 7.07%
C=CCn1c(-c2sc(-c3ccccc3)nc2C)n[nH]c1=S 7.03%
CCc1cccc(OC2OC(CO)C(O)C(O)C2NC(C)=O)c1 (centres undefined) 9.45%
O=C(Cn1cc(C(=O)c2cccs2)c2ccccc21)NCc1cccs1 -4.53%
CCn1c(SCc2cc(=O)n3ccsc3n2)nc2ccccc21 2.48%
COCCn1c(SCC(=O)Nc2ccc3c(c2)CCC3)nc2ccccc2c1=O -3.24%
O=C(NC(=S)Nc1cc(C(F)(F)F)ccc1N1CCOCC1)c1ccc(-c2cccc(Cl)c2)o1 2.85%
CCN(/N=C/c1ccccc1)c1cc(=O)n(C)c(=O)[nH]1 -3.6%
COc1cc(/C=C(/NC(=O)c2ccc(Cl)cc2Cl)C(=O)O)cc(OC)c1OC 11.2%
CC(=O)c1cccc(CN2CCC(CO)(Cc3ccccc3)CC2)c1 4.63%
CN(C)CCOc1ccc(Cl)cc1C(C)(C)C 3.96%
COc1ccccc1C1/C(=C(/O)c2ccc(C)cc2)C(=O)C(=O)N1Cc1ccco1 (centres undefined) -3.88%
C=C(C)C1CC=C(C)/C(=N/NC(=O)CCCNc2cccc(C)c2)C1 (centres undefined) 3.8%
CC1CC(C)CN(C(=O)CSc2ccsc2[N+](=O)[O-])C1 (centres undefined) 0.24%
C/C(=N\Nc1ccc([N+](=O)[O-])cc1)c1ccc(-n2nncc2C(C)(C)C)cc1 -9.74%
CC(C)CN1CCNC(=O)C1CC(=O)N(C)CC1CCOCC1 (centres undefined) -4.08%

activation, active:
CN(C)c1ccc(N/C=C/C(=O)C(F)(F)F)cc1 39.6%
COc1cc(SC#N)ccc1N=Cc1c(C)[nH]n(-c2ccc(C)cc2)c1=O 27.6%
Cn1c(=O)cc(SCC(=O)N2CCN(C(=O)c3ccco3)CC2)c2ccccc21 40.5%
COC(=O)Cn1cc(C(=O)c2cccs2)c2ccccc21 25.2%
CCc1c(-c2ccccc2)nc(N)c(C#N)c1-c1cccs1 23.2%
N#Cc1ccc(-c2ccc(Cl)cc2)nc1Oc1ccc(F)cc1 322%
CCOC(=O)C1CCN(C(=O)CSc2cc(=O)n(C)c3ccccc23)CC1 56.4%
CCN(/N=C/c1ccc(N(C)C)cc1)c1nc2ccccc2[nH]1 23%
O=C(O)Cc1sc(-c2ccccc2)nc1-c1cccs1 34.7%
